Values joined by “and” are separate entries in the source; they are usually repeats but may differ in a detail not shown here. Equal entries are not always repeated. ± gives the uncertainty stated by the source.
tested on: HEK293T-Rex ERSE-FLuc; assay: ERSE-FLuc reporter activation, triplicate confirmation, relative to 500 nM thapsigargin (% of thapsigargin); higher = stronger ATF6/ERSE reporter activation; conditions: 6.8 µM; 18 h; screen: confirmation
Protocol: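 HEK293T-Rex cells stably expressing the ERSE-firefly luciferase (BiP promoter, ATF6-preferring) or XBP1-splicing Renilla luciferase (IRE1/XBP1s) reporter, 1536-well plates, compound at 6.8 µM for 18 hr at 37 °C; luminescence read […] and expressed as % activation = 100*(compound - median DMSO)/(median 500 nM thapsigargin - median DMSO). Primary screen was single-pass; confirmation screen in triplicate (mean ± SD).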

SMILES	ERSE-FLuc reporter activation
Nc1ccccc1NC(=O)c1ccc(C(F)(F)F)cc1	27.2 ± 5.7
O=C(Nc1nc2c(s1)CCCC2)c1cccc2ccccc12	33.8 ± 2.4
CCCNC(=O)c1cc(-c2cccs2)on1	51.5 ± 5.4
CCCCCOc1ccc(N/C(N)=N/c2nc(C)cc(C)n2)cc1	110 ± 12
O=C1/C(=C/c2ccc(O)c(O)c2)SC(=S)N1c1ccc(O)cc1	30.5 ± 8.2
COC(=O)c1ccc2c(COC(C)=O)c(OC(C)=O)ccc2c1COC(C)=O	113 ± 10
Nc1nc(Nc2ccccc2)cc(-c2ccccc2)n1	33.8 ± 3.9
Cc1ccccc1NC(=O)c1sc2nc(N)c(C#N)c(-c3ccc(C(C)C)cc3)c2c1N	36.7 ± 3.3
CCOc1ccc2nc(NC(=O)c3ccn(C)n3)sc2c1	30 ± 23
CCOc1cccc(C(=O)Nc2ccc(Br)cn2)c1	26 ± 3.3
O=C1c2cc(O)ccc2-c2ccc(O)cc21	25.6 ± 6
Nc1ccccc1NC(=O)c1ccc(C(=O)Nc2ccccc2N)cc1	25.1 ± 3.8
NC(=O)c1c(NC(=O)/C=C/c2ccccc2)sc2c1CCCCC2	28.9 ± 2.4
N#Cc1c(NC(=O)/C=C/c2ccco2)sc2c1CCCC2	29.4 ± 2.5
O=C(N/N=C/c1ccc(Cl)cc1Cl)c1ccc(O)c(O)c1	25.8 ± 6.1
O=C(CCCCCCC(=O)Nc1ccccc1)NO	59.2 ± 17
O=C(COC(=O)c1ccc(O)c(O)c1)Nc1nc(-c2ccccc2)cs1	39.3 ± 5.9
COc1ccc(-c2csc(-c3ccc(O)cc3)n2)cc1	29.4 ± 5
Cc1ccc(C(=O)Nc2sc3c(c2C#N)CCC3)cc1	27.4 ± 2.7
Cc1cc(C)c(OCC(=O)N/N=C/c2ccc(O)c(O)c2)c(Br)c1	28.7 ± 6.2

SMILES	ERSE-FLuc reporter activation
CN1C(=O)/C(=C\c2ccc(O)c(O)c2)SC1=S	25.2 ± 1.4
CN(C)/C=N/C1=C(C#N)C(c2ccc3c(c2)OCO3)c2ccc3ccccc3c2O1 (stereo not given)	26.1 ± 9.6
CN(C)c1ccc(-c2nc3ccc(N)cc3[nH]2)cc1	32.7 ± 4.4
COc1ccccc1-c1cc(C(=O)Nc2cc(C)ccc2O)no1	29.1 ± 4
NC(=O)c1c(NC(=O)c2cccc3ccccc23)sc2c1CCC2	32 ± 1.6
Cc1ccn2cc(-c3ccc(O)c(O)c3)nc2c1	36.4 ± 12
O=C(N/N=C/c1ccc(O)c(O)c1)c1ccc(Br)cc1	31.2 ± 2.8
O=C(Nc1ccccc1O)c1ccc(C(=O)c2ccccc2)cc1	41.5 ± 9.7
Cc1ccc(O)c(NC(=O)c2cc(CC(C)C)on2)c1	84.4 ± 15
COc1cccc(/C=N/NC(=O)c2ccc(NC(=O)c3ccc(C)cc3)cc2)c1O	36.4 ± 11
N#C/C(=C\c1ccc(O)c(O)c1)C(=O)Nc1ccccc1	29.5 ± 5.4
O=c1cc(-c2ccc(O)c(O)c2)oc2cc(O)cc(O)c12	46 and 36.9
O=C(NCCCn1ccnc1)c1cc(-c2cccs2)on1	42.5 ± 6.9
O=[N+]([O-])c1ccc(N/N=C/c2ccccc2O)cc1	20.7 ± 2.3
Cc1cnc(NC(=O)c2sc3nc4c(C)cccc4cc3c2N)s1	28.6 ± 7.1
Cc1ccc(O)c(NC(=O)CCc2ccccc2)c1	63.24 ± 0.61
Cc1nn(-c2ccc(F)cc2)c2ncc(C(=O)NCc3ccco3)c(Cl)c12	54.5 ± 3.9
Cc1cc(C)nc(/N=C(\N)Nc2ccc(OCCC(C)C)cc2)n1	58.2 ± 6.3
O=C(NC(c1ccccc1)c1ccccc1)c1csc(-c2cnccn2)n1	30.5 ± 7.8
CCCCCC(=O)Nc1ccc(C(=O)Nc2ccccc2O)cc1	44.9 ± 11

Source: the supplement of paper PMC4954754
